This is an account of results in PubChem BioAssay AID624246 (National Center for Advancing Translational Sciences (NCATS), 2012).

About 100 (0.027%) of roughly 370,000 compounds were called active. What follows is part of a selection rich in actives, with near analogues and random picks from the rest. Unmarked numbers belong to inactive results. Calls follow the shape of the dose curve; as a rule, active = well fitted inhibition curve with a large enough effect in the polarisation, with a control signal flat; inconclusive = small, poorly fitted or top-dose-only effect, or effect the other way, or a change in a side signal; inactive = no such curve, though single readings can be large or run the other way; the % refers to the polarisation.
Potency is read from the fitted curve at half-maximal effect.

Chain of Transcriptional regulator ERG (Homo sapiens) (P11308 whole entry, looked up, the tested form may be a part): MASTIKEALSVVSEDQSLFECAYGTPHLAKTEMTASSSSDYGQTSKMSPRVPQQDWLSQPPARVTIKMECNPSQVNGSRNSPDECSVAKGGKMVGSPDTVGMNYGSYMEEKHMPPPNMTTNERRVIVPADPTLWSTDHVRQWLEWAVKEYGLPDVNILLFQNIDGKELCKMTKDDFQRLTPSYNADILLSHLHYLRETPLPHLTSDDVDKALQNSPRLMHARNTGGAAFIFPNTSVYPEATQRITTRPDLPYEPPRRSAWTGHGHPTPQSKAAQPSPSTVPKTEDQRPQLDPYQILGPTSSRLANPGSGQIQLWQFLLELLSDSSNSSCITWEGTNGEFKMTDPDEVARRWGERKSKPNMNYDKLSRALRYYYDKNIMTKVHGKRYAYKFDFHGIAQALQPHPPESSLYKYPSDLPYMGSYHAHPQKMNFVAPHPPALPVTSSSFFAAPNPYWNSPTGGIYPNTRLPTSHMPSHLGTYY

This experiment concerns the target Transcriptional regulator ERG (Homo sapiens) (UniProt P11308). Description: qHTS for Small Molecule Inhibitors of the ERG Ets/DNA interaction. As to FP activity, negative = inhibition: % of control where 0% means no effect. Particulars: fluorescence polarization, His-ERG Ets domain / labelled DNA; series mostly up to 76.9 µM; FP activity, negative = inhibition: at the top concentration. The source says:
The Ets family of proteins is a family of ~30 conserved transcription factors defined by the presence of an ~85 amino acid domain referred to as the Ets domain, which mediates sequence-specific DNA binding to a core DNA element GGAA/T.The Ets family member ERG has been linked to several neoplasms. […] More extensive studies of the effects of over-expression of ERG in prostate cells have recently been carried out and have shown that over-expression of ERG results in increased invasion. […] We will carry out a high throughout screen to identify inhibitors of the interaction between ERG and DNA using a fluorescence polarization (FP) assay with a His-tagged ERG Ets domain and fluorescently-labeled DNA probes to develop small molecule inhibitors of this interaction as probes to test this hypothesis and lay the groundwork for the development of targeted therapies against ERG. NIH Molecular Libraries Probe Production Network [MLPCN] NIH Chemical Genomics Center [NCGC] Grant: NS066464 PI Name: John Bushweller, University of Virgina
1.5 ul of protein solution (1 uM ERG domain in 300mM KCl, 50mM Tris-HCl, 1mM EDTA, 1mM DTT, pH 7.5); 20 nl Control plate and compound library plate; 1.5 ul mixture of 5 nM Fluorescein-DNA and 100nM Texas-615-DNA solution in same buffer as above solution; measure fluorescence polarization sequentially for fluorescein (Excitation = 480 nm, Emission = 535s, 535p nm) and Texas red (Excitation = 555 nm, Emission = 632s, 632p nm).
(qHTS replaces the single test concentration by a dilution series.)
As to `COc1cccc2c1C(=O)c1c(O)c3c(c(O)c1C2=O)CC(O)(C(C)=NNC(=O)c1ccc(Cl)c(Cl)c1)CC3OC1CC(N)C(O)C(C)O1` (configuration not stated), the Potency was 2.51 µM (active).

As to `CCc1ccc(CNC(=O)c2ccc(CS(=O)c3ccc(Br)cc3)o2)cc1` (configuration not stated), the “FP activity, negative = inhibition” value was -7.46%. Consider `Cc1ccc(C(=O)NCCSc2c(C)[nH]c3ccccc23)cc1C`, for which the “FP activity, negative = inhibition” value was -6.47%. The same measure, in the same setting: the value for `COc1ccc(-c2cn3nc(N4CCC(C(=O)Nc5cccc(C)c5C)CC4)sc3n2)cc1` was -1.85%; that for `O=C(CNC(=O)c1ccco1)OCC(=O)c1ccccc1` was -7.95%. For the molecule `CCc1ccccc1N(C)C(=O)C1CCCN(c2ncnc3onc(-c4ccc(F)cc4)c23)C1` (configuration not stated), the “FP activity, negative = inhibition” value was -3.47%. `Cc1cc(C)nc(NS(=O)(=O)c2ccc(NC(=O)c3cc(=O)c4ccc(C)c(C)c4o3)cc2)n1`: the “FP activity, negative = inhibition” value was 5.27%. As for `C/C(=N/NC(=O)CCc1ccccc1)c1ccco1`, the Potency was 28.2 µM (active). Consider `CCOC(=O)c1sc(NC(=O)/C=C/c2ccc(C(C)C)cc2)c(C(=O)OCC)c1C`, for which the “FP activity, negative = inhibition” value was -7.51%. As to `Cc1ccc(-c2cc(C(F)(F)F)c(C#N)c(SCC(=O)Nc3ccccc3)n2)cc1`, the “FP activity, negative = inhibition” value is -0.0269%. The same measure, in the same setting: the value for `CCCn1c(NCc2ccccc2F)nc2ccccc21` was -2.58%; that for `CCc1nn(CC(=O)Nc2cccc(C)c2C)c(=O)c2cc3sccc3n12` was 13.6%; that for `Fc1cccc(-n2ncc3c2ncn2nc(-c4ccccc4Cl)nc32)c1` was -9.93%. Same read-out and setting: the value for `CCCCc1nn2c(=O)cc(COC(=O)c3ccc(NC(=O)c4ccccc4C)cc3)nc2s1` was -6.35%; that for `COC(=O)c1ccc(NC(=O)c2cnn(-c3ccc(Cl)cc3)c2C2CCN(C(=O)OC(C)(C)C)CC2)cc1` was 2.85%; that for `Cc1nnc(SCc2cc(=O)c3cc(F)ccc3[nH]2)n1C` was -0.734%. Take `COc1ccccc1CNC(=O)c1ccccc1NC(=O)c1nsc2ccccc12`: the “FP activity, negative = inhibition” value was 0.107%. Turning to `CCOc1ccc(C(=O)/C=C/c2cn(CC(O)CN3CCCCCC3)c3ccccc23)cc1` (configuration not stated), the “FP activity, negative = inhibition” value was -4.97%. As to `Cc1ccccc1CNC(=O)C1CCCN(S(=O)(=O)N(C)c2ccc(F)cc2)C1` (configuration not stated), the “FP activity, negative = inhibition” value is -3.29%. For `O=C1N(Cc2ccccc2)c2ccc(Cl)cc2C1(O)c1c[nH]c2ccccc12` (configuration not stated), the “FP activity, negative = inhibition” value was 0.882%.

`CC1=C(C(=O)OCC(C)C)C(c2ccc(OCc3ccccc3)cc2)N2C(=O)CCSC2=N1` (configuration not stated): the “FP activity, negative = inhibition” value is -0.84%.

With `CCOC(=O)c1c(NC(=O)/C=C/c2ccc(OC)cc2)sc2c1CCC(C)C2` (configuration not stated), the “FP activity, negative = inhibition” value is 2.55%. On the same count and under the same terms, the same measure for `O=C(Nc1ccccc1F)C(c1ccccc1)N1Cc2ccccc2C1=O` (configuration not stated): -0.37%; for `CCOC(=O)c1[nH]c(C)c(CCC(=O)NCc2ccccc2C)c1C`: -3.1%. Still for that read-out and setting: the value for `COc1ccc(-c2nc(CN3CCC(C(=O)NCCN(CC(C)C)CC(C)C)CC3)c(C)o2)cc1OC` was 4.85%; that for `CCCn1c2ccccc2c2cnn(CC(=O)N3CCCC(C(=O)OCC)C3)c(=O)c21` (configuration not stated) was 1.31%; that for `Cc1ccc(C)c(N2CCN(CCCNC(=O)Nc3ccc(Cl)cc3)CC2)c1` was 1.63%. Still for that read-out and setting: the value for `Cc1ccc(N2CC(NC(=O)Cc3cccs3)CC2=O)cc1` (configuration not stated) was -1.63%. For the molecule `Cc1cc(C)cc(OCC(=O)Nc2ccc(N3CCOCC3)cc2N2CCOCC2)c1`, the Potency is 28.2 µM (active). Take `Cc1ccc2oc(=O)c3cnn(CC(=O)NCc4ccccc4Cl)c3c2c1`: the “FP activity, negative = inhibition” value is -1.05%. Same read-out and setting: the same measure for `O=C(/C=C/c1ccccc1)Nc1cc(-c2nc3cc(Cl)ccc3o2)ccc1Cl`: 4.72%; for `COc1ccc(N2CCN(c3nc(-c4ccccc4F)nc4ccccc34)CC2)cc1`: -3%; for `COc1ccc(Cn2ccc3nc(C)c(C(=O)Nc4ccc(C)c(F)c4)cc3c2=O)cc1`: -3.4%.

In the case of `CCOc1ccc(OCC)c(NC(=O)CN(c2ccc(C)cc2)S(=O)(=O)c2c(C)n[nH]c2C)c1`, the “FP activity, negative = inhibition” value is 0.183%. The same measure, in the same setting: the same measure for `CCOc1ccccc1NC(=O)CN1CCN(S(=O)(=O)c2ccc(Br)cc2)CC1`: 2.57%. Same read-out and setting: the same measure for `COc1ccccc1NC(=O)C1=C(C)Nc2nc(SCC(=O)c3ccc(C)cc3)nn2C1c1ccccc1C` (configuration not stated): -8.08%.

With `CN(C(=O)c1ccc2c(c1)N(Cc1cccc(Cl)c1)C(=O)c1ccccc1S2=O)C1CCCCC1` (configuration not stated), the “FP activity, negative = inhibition” value is -4.59%. Still for that read-out and setting: the value for `CCOC(=O)c1cc2c(=O)n3ccccc3nc2n(CCCOC)c1=NC(=O)C(C)(C)Oc1ccc(Cl)cc1` was -23.1%; that for `CCc1ccccc1NC(=O)c1sc2nc3c(cc2c1N)CN(Cc1ccccc1)CC3` was 2.85%.

Take `COC(=O)c1cc(S(=O)(=O)N2CCN(c3cc(Cl)ccc3C)CC2)c[nH]1`: the “FP activity, negative = inhibition” value is -1.55%. On the same count and under the same terms, the same measure for `COc1cc(C(=O)Nc2ccc(OCc3cc(=O)n4ccc(C)cc4n3)cc2)cc(OC)c1OC`: 3.21%; for `CCOc1ccc(NC(=O)c2c(NCc3cccc(OC)c3OC)sc3c2CCC3)cc1`: -10.3%; for `CC(C)c1ccc(NC(=O)C2CCN(c3nc(-c4ccc(C(C)C)cc4)no3)CC2)cc1`: 2.37%. Take `Cc1ccc(C)c(N2CCN(C(=O)Cn3ncc4c(=O)oc5ccc(C)cc5c43)CC2)c1`: the “FP activity, negative = inhibition” value is -2.21%. Turning to `CCN(CC)CCCC(C)n1c2nc(=O)[nH]c(=O)c-2nc2cc(Cl)ccc21` (configuration not stated), the Potency is 35.5 µM (active).

Consider `COc1ccc(-c2nc(CS(=O)CC(=O)NCc3cccnc3)c(C)o2)cc1OC` (configuration not stated), for which the “FP activity, negative = inhibition” value is 2.92%.

For `CCOc1ccccc1NC(=O)CN1CCCN(Cc2cccc(Cl)c2)S1(=O)=O`, the “FP activity, negative = inhibition” value is 4.01%.
